Mito fusion act: inhibitors of mitochondrial division or activators of mitochondrial fusion. S. cerevisiae fusion-defective mutant growth rescue, CellTiterGlo 48 h. Potency, µM (series often up to 46.1 µM), for inactives: at the top dose growth rescue (activation), usual class: activators. 320,000 tested, 0.23% active. AID 485298; note: potency is the fitted concentration of half-maximal effect; % of control where 0% means no effect; nearly all actives have a fitted effect of over 45% in size
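Luminescent cell viability in 1536-well qHTS format served as the measure of rescued growth in ts fusion-mutant S. cerevisiae cultured on non-fermentable YPEG for 48 hours at 37C.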
aSyn rescue: inhibitors of alpha-synuclein toxicity in yeast | Yeast expressing alpha-synuclein, growth rescue, BacTiter-Glo, 24 h | Potency, µM (series often up to 46.1 µM), without a hit: at the top dose growth rescue (activation), actives largely listed as activators | 370,000 tested, 0.14% active; note: potency is the fitted concentration of half-maximal effect; % of control where 0% means no effect; nearly all actives have a fitted effect of over 65% in size
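Screening used galactose-induced yeast with toxic alpha-synuclein levels, exposed to compound for 24 hr at 30 deg C. Cell growth, read with BacTiter-Glo luminescence, gave the measured signal.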
Akt phos inh: blocks phosphorylation of Akt; Neuro2A IGF-stimulated pAkt S473 HTRF, 20 min; active compounds read low; activity change, % for hits at 50 µM; 360,000 tested, 0.32% active; AID 651550; in the data active = activity change below about -80%; inconclusive = mostly about -51% to -80%; note: % is set by controls: 0 for no effect and ±100 for the full control effect
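Neuro2A cells in DMEM with 0.5% FBS, overnight at 37 deg C, given compound at single 50 µM final, then IGF (6 nM final) for 20 min at 37 deg C. Lysed; phospho-Akt Ser473 by HTRF after 24 h, 665/615 ratio.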
CCT chaperon mod: modulators of cytosolic chaperonin (CCT/TRiC) activity; activity change, % (test concentration not listed), hits read low; purified chaperonin ATPase assay, HTRF ADP detection, 30 min; 360,000 tested, 0.3% active; in the data active = activity change below about -30%; note: % is set by controls: 0 for no effect and ±100 for the full control effect
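Nucleotide hydrolysis assay: TRiC at 20–40 nM final (set by batch activity) with 10 uM ATP, 30 min at 37 °C, in presence of 76 uM compound. Detection by competitive ADP HTRF, 30 min ambient.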
TDP43 rescue: rescues yeast growth from TDP-43 toxicity; TDP-43 expressing yeast growth rescue, BacTiter-Glo, 24 h; Potency, µM (highest dose often 46.1 µM), inactives show top-dose growth rescue (activation), usual class: activators; 410,000 tested, 1.8% active; AID 652104; note: potency is the fitted concentration of half-maximal effect; % of control where 0% means no effect; nearly all actives have a fitted effect of over 50% in size
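Galactose-induced TDP-43 yeast, OD600=0.02, compound pinned; 24 hr, 30 deg C; BacTiter-Glo luminescence for growth. Inhibitors of TDP-43 toxicity read as activators.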
Anesthetic bind: candidate novel general anesthetic via apoferritin binding; P02791; apoferritin/1-aminoanthracene competitive binding, fluorescence; Potency, µM (top dose mostly 77.5 µM), for the others: top-dose activity change, negative = displacement, most hits filed as inhibitors; AID 485281; 350,000 tested, 0.074% active; note: potency is the fitted concentration of half-maximal effect; % is set by controls: 0 for no effect and ±100 for the full control effect; nearly all actives have a fitted effect of over 20% in size
Target sequence (P02791 2-175 limits assumed): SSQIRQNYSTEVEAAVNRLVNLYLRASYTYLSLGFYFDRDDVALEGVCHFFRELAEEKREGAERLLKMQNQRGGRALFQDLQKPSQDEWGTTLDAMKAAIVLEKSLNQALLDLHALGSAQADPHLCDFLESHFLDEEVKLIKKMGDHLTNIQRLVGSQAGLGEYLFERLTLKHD
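10 uM apoferritin + 50% sat. 1-AMA, PBS; cpd 10 min RT; Ex380/Em535 endpoint; normalized to free probe vs complex; 4-param Hill fit; propofol titration as pos. ctrl.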
* hit, by the source's call; i = inactive; ? = inconclusive; / = not tested or not shown; [ ] = another dose, or the depositor's remark. Rows were chosen to be rich in hits. Some 2.5% of all compounds tested hit in one or more screens of this group. Unless noted, calls come from the whole dose curve; as a rule, active = well fitted curve in the direction sought with a large enough effect; inconclusive = small, poorly fitted or top-dose-only effect, or another doubt; inactive = no such curve, though single readings can be large; an effect the other way counts as inactive or inconclusive.

SMILES	Mito fusion act	aSyn rescue	Akt phos inh	CCT chaperon mod	TDP43 rescue	Anesthetic bind
CC(C)c1nnc(NC(=O)CCC(=O)N2CCN(c3ccc(Cl)cc3)CC2)s1	-1%	3%	i	-2	-6%	-16%
CCc1nn(Cc2c(C)cc(C)cc2C)c(=O)c2cc3cc(C)ccc3n12	/	/	/	/	24%	1%
O=CNc1cc(-c2ccccc2Oc2ccccc2)cn2c(-c3ccc(F)cc3)cnc12	/	20%	i	0	16µM*	/
Cc1ccc(-c2cc(C(F)F)nc(S(C)(=O)=O)n2)cc1	0%	-11%	i	1	11µM*	-8%
Cc1cccc(C(=O)NC(=S)NNC(=O)c2ccccc2Cl)c1	-12%	10µM*	i	0	-40%	-1%
COc1cccc(-c2nc(C(=O)NCC3CCCO3)cc3c2[nH]c2ccccc23)c1 (stereo not drawn)	-7%	?	i	1	20µM*	404%
O=C1/C(=C\c2ccc(O)c(O)c2)SC(=S)N1Cc1ccccc1	13µM*	-60%	i	-1	-94%	?
O=c1cc(-c2ccc(C3CCCCC3)cc2)[nH][nH]1	2%	10%	i	-2	18µM*	?
O=C1CCN(CCc2ccccc2)CCN1C(CSc1ccc(Br)cc1)c1ccccc1 (stereo not drawn)	/	/	/	/	/	-1%
C=CCNc1nc(Cl)nc(NC2CCCCC2)n1	-1%	-17%	i	-5	16µM*	?
O=C(Nc1nc2ccccc2c2nc3ccccc3n12)c1ccc(F)cc1	0%	/	/	/	/	-11%
COc1ccc(C2=CC(=O)CC(c3ccc(F)cc3)C2)cc1 (stereo not drawn)	/	9%	i	1	16µM*	/
CO[C@@H]1COC(=O)CCC[C@@H](C)[C@H](OC)COC(=O)[C@H](Cc2ccccc2)NC(=O)C/C=C\[C@H]1C	/	/	/	/	/	-8%[15.3 µM]
CCOc1ccccc1-c1ccc(C(=O)O)s1	/	/	/	/	/	-1%[163 µM]
CC1C/C(=C/c2ccncc2)C(=O)/C(=C/c2ccncc2)C1 (stereo not drawn)	3%	15%	i	-38*	?	-13%
COc1ccc(CCC(=O)NO)cc1	/	-1%	/	/	/	/
Cc1cc(C)c(NC(=O)c2sc3nc(C)cc(C)c3c2NC(=O)c2ccccc2)c(C)c1	/	/	/	/	-4%	?
Fc1ccc(CNC(=S)Nc2ccccc2F)cc1	-13%	-1%	i	-3	?	-12%
CCN(CC)CCCNC(=O)c1ccc2c(c1)N(Cc1c(F)cccc1Cl)C(=O)c1ccccc1S2	/	/	/	/	-13%	-12%
COc1ccc(-c2ccc(CCC(=O)O)o2)cc1	3%	?	i	1	10µM*	-3%
O=C1C=C(c2cccc(Cl)c2)C[C@@H](c2ccc3c(c2)OCO3)C1	?	13%	i	-2	?	/
CCCC(=O)Nc1nc(C)c(-c2csc(Nc3ccc(Cl)cc3)n2)s1	-8%	-2%	i	-1	14µM*	?
CCSc1nnc(NC(=O)c2ccccc2)s1	14%	1%	i	-2	19%	-13%
CNc1nc2sc3c(c2c(=O)n1C)CC(C)(C)SC3	?	4%	/	0	13µM*	?
NC1=NC(c2cccc(Cl)c2)n2c(nc3ccccc32)N1 (stereo not drawn)	/	/	/	/	22%	?
SMILES	Mito fusion act	aSyn rescue	Akt phos inh	CCT chaperon mod	TDP43 rescue	Anesthetic bind
CCc1cc(-c2onc(C)c2-c2cscn2)c(O)cc1OC	-9%	?	i	-1	18µM*	?
CC(C)[C@H]1COCCS(=O)(=O)N1Cc1cccc(Cl)c1	-2%	9%	i	-1	35µM*	?
O=C(O)c1cccc(S(=O)(=O)Nc2cc(Cl)ccc2Cl)c1	4%	9%	i	0	9%	0%
O=C(NCCc1c[nH]c2ccccc12)c1ccccc1O	/	/	/	/	/	8%
CCCCCOCC1CC(C/C(C)=N/NC(N)=O)(C(=O)OCC)C(=O)O1 (stereo not drawn)	-2%	0%	i	-41*	3%	3%
COc1ccc(-c2noc(-c3ccccc3C(=O)NCc3ccco3)n2)cc1OC	5%	-1%	i	-1	?	8%
O=C(c1cccc(S(=O)(=O)N2CCN(c3ccc(F)cc3)CC2)c1)N1CCCCCCC1	16µM*	-2%	i	4	?	/
CCOc1ccccc1CNC(=O)c1cc2cc(S(=O)(=O)N3CCCCC3)ccc2n1C	/	/	/	/	18%	7%
CCOc1ccccc1-c1nnc2n1N=C(c1ccc(OC)c(OC)c1)CS2	/	/	/	/	/	-21%
O=c1[nH][nH]c2c1[C@H](c1ccc(F)cc1)O[C@H](C1CCCCC1)C2	/	1%	i	-11	32µM*	/
COc1ccc(C(C)C)cc1S(=O)(=O)NCCc1c(C)[nH]c2c(Cl)cccc12	/	/	/	/	6.3µM*	80%
COc1ccc(/C(N)=N/OC(=O)CC2CCCCC2)cc1OC	1%	1%	i	-3	22µM*	-13%
O=S(=O)(NCc1ccc(Cl)cc1)c1cnc[nH]1	-7%	-1%	i	0	-9%	-3%
CCCCN1CCc2c([nH]c3ccccc23)C1=O	6%	8%	i	-3	22%	-4%
Nc1ncnc2nc(SCc3ccccc3)[nH]c12	-1%	-7%	-113%*	0	-5%	-19%
Cc1cc(-c2ccc(S(=O)(=O)Nc3cc(Cl)ccc3C)s2)on1	/	/	/	/	-12%	-15%
CCCCCCCCCCCCCC[C@@H](O)[C@@H](O)[C@H](CO)NC(C)=O	/	/	/	/	/	3%
CCCCc1ccc(NC(=O)c2ccc(=O)n(Cc3cccc(C)c3)c2)cc1	/	1%	/	/	0%	-6%
CCOc1ccccc1NC(=O)CN1C(=O)CC(c2ccco2)Sc2ccccc21 (stereo not drawn)	/	?	/	/	?	1%
O=C1C2C3C=CC(C3)C2C(=O)N1CNc1ccccc1 (stereo not drawn)	0%	-9%	i	1	?	-23%
COC(OC)c1ccc(C#N)c(SCc2ccccc2)n1	27%	-2%	i	0	14µM*	-9%
COc1ccc(/C=C/c2ccncc2)cc1	-12%	-1%	i	-52*	11%	-10%
O=S1OC(c2ccccc2)c2cc(Cl)ccc21 (stereo not drawn)	-3%	-16%	i	0	13µM*	/
Cc1ccc(C2=Nc3ccccc3N(CC(=O)Nc3ccccc3C)C(=O)C2)cc1C	/	/	/	/	12%	1%

Screening data from PubChem.
